Screening results (PubChem BioAssay)
Rows were chosen to be rich in hits. Some 3.1% of all compounds tested hit in one or more screens of this group.
SSB-PriA inh: K. pneumoniae PriA-SSBct interaction inhibition; AID 1272365; 430,000 tested, 0.6% active; inhibition, % at 33 µM; AlphaScreen SSBct-PriA binding, biotinylated peptide; in the data active = inhibition mostly above about 37%, no sharp cut-off; inactive = mostly below about 20%
BoNT-A LC inh2: inhibitors of Botulinum neurotoxin A light chain protease; 360,000 tested, 0.17% active; multiplex microsphere protease substrate cleavage, flow cytometry; inhibition, % at 10 µM
Anthrax LF prot: anthrax lethal factor protease inhibition | P15917 | multiplex microsphere protease cleavage assay, LF | inhibition, % at 10 µM | 360,000 tested, 0.12% active | AID 588501
BoNT F protease: inhibitors of Botulinum neurotoxin F light chain protease | AID 588497 | 360,000 tested, 0.22% active | Multiplex microsphere protease cleavage assay, flow cytometry | inhibition, % at 10 µM; in the data active = inhibition above about 35%, passing the limit was not always enough; inconclusive = no clear call, values can overlap the other calls
Bead autofluor: counter-screen for toxin protease inhibitors: compound fluorescence | compound autofluorescence counterscreen, microsphere flow cytometry; hits give high values | fluorescence intensity (concentration not given with the values) | 360,000 tested, 3.1% active | AID 624483; in the data active = fluorescence intensity above about 16000; inconclusive = no clear call, values can overlap the other calls
Hits are given with their value; i = inactive; ? = inconclusive; nt = not tested or not shown. Cut-off read from the data, not from the text of the source, unless noted: active = inhibition above about 30%; inconclusive = no clear call, values can overlap the other calls; inactive = below that.

SMILES	SSB-PriA inh	BoNT-A LC inh2	Anthrax LF prot	BoNT F protease	Bead autofluor
O=C(COc1ccc(Br)cc1)Nc1ccc(-c2nnc(-c3ccco3)o2)cc1	i	i	i	i	21839
Nc1ncc(Br)c2ncccc12	i	nt	nt	nt	nt
CCN(C(=O)c1ccnc(C(C)(C)C)c1)c1ccccc1	i	i	i	i	21211
Cn1c(SCC(N)=O)nnc1-c1cnccn1	i	i	i	i	i
Cc1cc(NC(=O)c2ccc([N+](=O)[O-])o2)n(-c2nc3c(cnn3-c3cccc(C)c3C)c(=O)[nH]2)n1	i	nt	nt	nt	nt
O=S(=O)(/C=C/c1ccccc1)NCCn1nc(C(F)(F)F)c2c1CCCC2	i	nt	nt	nt	nt
CC1CCc2[nH]nc(C(=O)O)c2C1 (stereo not drawn)	i	i	i	i	20725
CN1C(=O)C(C)(C)COc2ccc(NC(=O)COc3ccccc3F)cc21	i	nt	nt	nt	nt
CCN(CC)CCCN(Cc1cc2cc3c(cc2[nH]c1=O)OCO3)C(=S)NC	i	i	i	35	i
O=C(NNC(=O)c1ccccc1[N+](=O)[O-])c1ccccn1	i	i	i	i	i
Cn1c(=N)sc2ccccc21	i	nt	nt	nt	nt
O=C(ON=C(c1ccccc1)c1ccncc1)c1cccc(F)c1	i	nt	nt	nt	nt
CCCn1c(C(=O)N2CC(S(=O)(=O)Cc3ccco3)C2)cc2c(=O)n(C)c(=O)n(C)c21	i	nt	nt	nt	nt
O=C(NN=Cc1ccsc1)c1ccc2ccccc2n1	i	nt	nt	nt	nt
Cc1ccc(OCc2nc(-c3ccccn3)n[nH]2)cc1	109	i	i	i	i
COc1ccc(S(=O)(=O)N2CCN(C(C)=O)CC2)c2ccccc12	i	nt	nt	nt	nt
CC1=C(SCCC#N)S/C(=C2\SC(C)=C(SCCC#N)S2)S1	54	i	i	i	i
O=S(=O)(NCC1CCCO1)c1ccc(S(=O)(=O)N2CCCC2)cc1 (stereo not drawn)	i	i	i	i	i
CCc1ccc(C(=O)NC2CCCCC2)s1	i	i	i	i	20340
Cc1cccc(OCCSc2nncn2C)c1	i	i	i	i	i
Cc1cc(NC(=O)C(=O)NCC2CCN(Cc3cccs3)CC2)no1	i	nt	nt	nt	nt
COCCNC(=O)COC(=O)/C=C/c1cnc2ccccc2n1	i	i	i	i	17342
COc1ccc(N(CC(=O)Nc2ccccc2C(=O)NCCc2ccccc2)S(C)(=O)=O)cc1OC	i	i	i	i	21907
Cc1cc(NC(=O)c2nn3cccnc3c2Cl)no1	i	i	i	i	21821
CC(=O)Nn1cc2c(c1-c1ccccc1)c(=O)n(C)c(=O)n2C	i	i	i	i	24616
SMILES	SSB-PriA inh	BoNT-A LC inh2	Anthrax LF prot	BoNT F protease	Bead autofluor
Cn1c(C(=O)O)ccc1-c1ccc(Cl)cc1Cl	i	nt	nt	nt	nt
CC(C)Cc1nc2oc3c(NCCCN4CCOCC4)ncnc3c2c2c1CCC2	i	i	i	i	23301
Cc1noc(C)c1S(=O)(=O)N1CCC(c2nnc(-c3ccc(F)cc3)o2)CC1	i	nt	nt	nt	nt
Oc1cc(F)cc2cccnc12	i	nt	nt	nt	nt
Cc1ccc(Cl)c(OCC(=O)NCc2ccco2)c1	i	?	i	i	21508
CCc1cccc(CC)c1NC(=O)CC(NCCC1=CCCCC1)C(=O)O (stereo not drawn)	i	nt	nt	nt	nt
CS(=O)(=O)NCCSCc1c(Cl)cccc1Cl	i	i	i	i	17037
O=C(CCN1C(=O)c2ccccc2C1=O)Nc1sc2c(c1C(=O)NCc1ccco1)CCCC2	i	?	i	i	23594
CCOC(=O)c1sc(NC(=O)c2ccc(CC)s2)nc1C	i	i	i	i	19861
O=C(Nc1nc(-c2ccc(Cl)c(Cl)c2)cs1)c1ccc(Br)s1	i	nt	nt	nt	nt
CCOc1ccc(/C=C2\SC(=S)N(CC(=O)NC34CC5CC(CC(C5)C3)C4)C2=O)cc1	i	nt	nt	nt	nt
COc1cc(NC(=O)C2CC(c3cccc(OC)c3OC)=NO2)cc(OC)c1OC (stereo not drawn)	i	i	i	i	22158
c1ccc(-n2ncc3c(NCCN4CCOCC4)ncnc32)cc1	i	i	i	i	16340
CC(C)(C)OC(=O)N1CCc2nc(NC(=O)c3ccsc3)sc2C1	i	nt	nt	nt	nt
COc1ccccc1C(=O)NCCn1cc(SCC(=O)NC2CCCC2)c2ccccc21	i	nt	nt	nt	nt
Cc1ccc(NC(=O)Cn2cccc(-c3nc(-c4ccccc4)no3)c2=O)c(Cl)c1	i	nt	nt	nt	nt
Cc1ccc(S(=O)(=O)NCc2nnc(SCC(=O)Nc3cccc(C)c3C)n2C)cc1	i	i	i	i	21005
CC(=O)c1ccc(-c2cccc(F)c2)o1	i	nt	nt	nt	nt
O=C(c1cccc(C(F)(F)F)c1)N1CCC(O)(CS(=O)(=O)Cc2ccc(Cl)cc2)CC1	i	i	i	i	17295
N#Cc1ccc(COCC2CCN(Cc3cccnc3)CC2)cc1	i	nt	nt	nt	nt
O=C1CSc2ccccc2N1Cc1ccccc1F	i	i	i	i	24057
COc1cnc(-c2ccccn2)nc1Sc1ccccc1Cl	83.0	i	i	i	16715
CCCCn1c(N)c(Sc2ccc([N+](=O)[O-])cc2)c(=O)[nH]c1=O	i	i	i	i	i
COc1ccccc1C(=O)NNc1nnc(Cc2ccc(C)cc2)c(=O)[nH]1	i	nt	nt	nt	nt
CCOC(=O)c1c(-c2ccc(C)o2)csc1NC(=S)NC(=O)c1ccccc1Br	i	i	i	i	16268
SMILES	SSB-PriA inh	BoNT-A LC inh2	Anthrax LF prot	BoNT F protease	Bead autofluor
O=S(=O)(c1ccc(Cl)cc1)c1nc(-c2cccs2)oc1N1CCOCC1	44.0	nt	nt	nt	nt
CC(C)Cc1nc2sc3c(c2c(=O)n1N)CC(C(C)C)OC3 (stereo not drawn)	i	i	i	i	i
CCOC(=O)c1[nH]c(C)c(C(=O)N(C)Cc2ccccc2)c1C	i	i	i	i	18491
Cc1nnc(C2CCN(C(=O)Cc3ccc(SC(C)C)cc3)CC2)s1	i	nt	nt	nt	nt
COc1ccc2sc(NCc3cccnc3)nc2c1	i	nt	nt	nt	nt
Cc1nn(-c2ccccc2)c2sc(C(=O)NNC(=O)COc3ccccc3)cc12	i	?	i	i	22047
O=C(C1CCC(=O)N1C1CCCC1)N1CCC2(CC1)OCCO2 (stereo not drawn)	i	i	i	i	20240
COc1ccc(-c2nnc3sc(-c4ccccn4)nn23)cc1	56	nt	nt	nt	nt
CCOC(=O)Cn1c(=O)c2c(nc(Br)n2CC(=O)OCC)n(C)c1=O	i	i	i	i	i
CN(C)CCCN(C(=O)c1ccc(S(=O)(=O)N2CCc3ccccc32)cc1)c1nc2ccc(Cl)cc2s1	i	i	i	i	i
N#CCc1c(C#N)c(N)nc(N2CCN(c3ccc(F)cc3)CC2)c1C#N	i	i	i	i	i
Cc1ccc(S(=O)(=O)N2CCN(C(=O)CSc3ncnc4sc5c(c34)CCCC5)CC2)cc1	i	nt	nt	nt	nt
O=C(CCCl)Nc1cc(SCCO)cc([N+](=O)[O-])c1	i	i	i	i	20902
CCCOc1ccc(-c2nc(C#N)c(N3CCC(C(N)=O)CC3)o2)cc1	i	i	i	i	19961
Cc1ccccc1-c1nc2scc(CCN)n2n1	i	nt	nt	nt	nt
CC(C)N(C1=CC(=O)OC12CCCCC2)C(C)C	i	i	i	?	i
